Measured values reported in PubChem BioAssay (NCI).
Compounds without any hit were thinned out: in the full panel of roughly 79,000, 15% have a hit. Cut-off read from the data, not from the text of the source: active = growth inhibition above about 70%; inactive = the rest. Where a SMILES comes first, the peptide text is derived from it. [ ]: non-standard residue; d: D form. The star is where a group is joined. ξ: configuration not given here. ξPhe(4-NO2) = NC(Cc1ccc([N+](=O)[O-])cc1)C(=O)O; Boc = CC(C)(C)OC(=O)*; OBn = c1ccc(CO*)cc1

Tests used:
[1] = NCI Yeast Anticancer Drug Screen. Data for the rad50 strain (AID 155);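 note: 0% = growth of vehicle-only cultures of the same strain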; details: S. cerevisiae rad50 strain growth inhibition; at 50.0 µM; active compounds read high
Summary of the method: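 Compounds were tested on a yeast strain with an engineered DNA damage repair alteration; the reported value is growth inhibition normalised to vehicle treatment.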

[2] = NCI Yeast Anticancer Drug Screen. Data for the mec2-1 strain (AID 157); details: S. cerevisiae mec2-1 strain, at 50.0 µM, active compounds read high
Summary of the method: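 Strain: mec2-1 (DNA repair/cell cycle alteration). Compound exposure, then growth measured; inhibition expressed relative to vehicle.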

[3] = NCI Yeast Anticancer Drug Screen. Data for the sgs1 mgt1 strain (AID 161);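 note: 0% = growth of cultures given vehicle only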; details: S. cerevisiae sgs1 mgt1 strain, at 50.0 µM, active compounds read high
Summary of the method: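 Read-out: growth inhibition vs vehicle controls. Cells: mutant yeast strain deficient in DNA damage repair.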

[4] = NCI Yeast Anticancer Drug Screen. Data for the cln2 rad14 strain (AID 165);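 note: 0% = growth equal to vehicle treated cultures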; details: S. cerevisiae cln2 rad14 strain, at 50.0 µM, active compounds read high
Summary of the method: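 Compounds are applied to the cln2 rad14 yeast strain, and growth is then compared with that of vehicle-treated cultures to give inhibition.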

[5] = NCI Yeast Anticancer Drug Screen. Data for the bub3 strain (AID 167); details: S. cerevisiae bub3 mutant strain, at 50.0 µM, active compounds read high
Summary of the method: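 Growth of a checkpoint-deficient yeast mutant is measured after compound exposure. Values represent inhibition relative to vehicle.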

[6] = NCI Yeast Anticancer Drug Screen. Data for the mlh1 rad18 strain (AID 175); details: S. cerevisiae mlh1 rad18 strain growth inhibition; at 50.0 µM; active compounds read high
Summary of the method: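 Read-out is yeast growth inhibition, calculated against vehicle-only controls. The compound was applied to a strain engineered with DNA damage repair alterations.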

Measured: growth inhibition

Cc1cc(C)c(S(N)(=O)=O)c(C)c1
inactive: [1] -1.2% | [2] -16.6% | [3] -28.2% | [4] -5.4% | [5] -15.1% | [6] -0.8%

CC12CCCC1C1CC=C3CC(SC4CCC5(C)C(=CCC6C7CCCC7(C)CCC65)C4)CCC3(C)C1CC2 (centres undefined)
inactive: [1] -2.05% | [2] -0.25% | [3] -21.5% | [4] -37.9% | [5] -17.6% | [6] -21.6%

CCOC(=O)c1c[nH]c2ccccc2c1=O
inactive: [1] 1.65% | [2] -8.95% | [3] -0.35% | [4] -16% | [5] -7.9% | [6] 2.2%

CC(C)(C)OC(=O)NC(Cc1ccc([N+](=O)[O-])cc1)C(=O)NCC(=O)OCc1ccccc1 (centres undefined) (Boc-[ξPhe(4-NO2)]-Gly-OBn)
inactive: [1] -17.4% | [2] 8.45% | [3] 7.05% | [4] 32.5% | [5] -5.5% | [6] -9%

CCC(C(=O)c1ccccc1)[n+]1ccccc1 (centres undefined)
inactive: [1] -4.55% | [2] -16% | [3] -6.7% | [4] -15.6% | [5] 13.2% | [6] 3.05%

Fc1ccccc1-c1ccccc1
inactive: [1] -26.4% | [2] -1.5% | [3] -13.5% | [4] -37.5% | [5] -10.8% | [6] -11.2%

CC1OC1C(=O)C1(O)C(C)C(O)C23OC2(C(O)c2c(O)cccc2C3=O)C1O (centres undefined)
inactive: [1] 6.75% | [2] -21.8% | [3] 8.65% | [4] -1.1% | [5] -0.7% | [6] 10.3%

NC(N)=NC(CC(=O)O)c1ccccc1 (centres undefined)
inactive: [1] -1.15% | [2] -20% | [3] -26.4% | [4] -26.2% | [5] -46.4% | [6] 10.2%

Cc1ccc2nc(CC(=O)c3ccc(F)cc3)c(=O)[nH]c2c1
inactive: [1] 1.85% | [2] 18.8% | [3] 16.1% | [4] 27.8% | [5] 18.1% | [6] 34.9%

O=C1C=CC(=O)C2CC=CCC12 (centres undefined)
inactive: [1] 24.2% | [2] 50.4% | [3] 1.7% | [4] -6.15% | [5] 4.55% | [6] 26.1%

NNC(=O)N/N=C(\CBr)c1ccc(Cl)cc1
inactive: [1] -2.35% | [2] -0.45% | [3] 6.9% | [4] -47.6% | [5] 3.95% | [6] 4.35%

Cc1ccc2c(c1)[nH]c(=S)n2C=C1C(=O)NC(=O)NC1=O
inactive: [1] -6.3% | [2] -27.9% | [3] -38% | [4] -10.6% | [5] -7.35% | [6] -15.4%

O=C1N=C(c2c[nH]c3ccccc23)C(=O)N1
inactive: [1] -1.8% | [2] 6.9% | [3] 15.9% | [4] 12.6% | [5] -1.45% | [6] 8.8%

CCCC[P+](CCCC)(CCCC)C(C(=O)OC)C(C(=O)OC)=C1SC(C(=O)OC)=C(C(=O)OC)S1 (centres undefined)
inactive: [1] -0.75% | [2] 0.7% | [3] 6.75% | [4] 6.6% | [5] 19.4% | [6] -45.5%

Cc1ccccc1-n1c(=O)sc2c(=O)n(-c3ccccc3)c(=S)[nH]c21
inactive: [1] -11.2% | [2] -23.4% | [3] 6.9% | [4] 6.2% | [5] 0.6% | [6] -18.9%

O=CNCC1(c2ccccc2)CCNCC1
inactive: [1] 2.25% | [2] -3.25% | [3] 8.05% | [4] -1.7% | [5] 4.4% | [6] -4.6%

CC1(C=O)C(=O)CCC2(C)C3CC(=O)OC3CCC12 (centres undefined)
inactive: [1] -35% | [2] -10.1% | [3] -10.8% | [4] -20.3% | [5] -17.7% | [6] -27.1%

Nc1nc(N)c(N=Nc2ccc(Cl)cc2Cl)c(=O)[nH]1
inactive: [1] 18.6% | [2] -2.6% | [3] -6.45% | [4] 15.6% | [5] 14.8% | [6] 2.75%

CSc1nc2c([nH]1)c(=O)n(C)c(=O)n2C
inactive: [1] 8.8% | [2] 21.4% | [3] 8.4% | [4] -1.8% | [5] 16.8% | [6] 7.1%
